Results on 6 compounds are retold here after ChEMBL document CHEMBL1961873, “Compounds: GSK PKIS; Assays: Nanosyn kinase panel” (2012).

Assay [1] has as its target 5'-AMP-activated protein kinase catalytic subunit alpha-2 (Homo sapiens) (UniProt P54646). As to conditions: at 1 µM.
Assay [2] addresses T1, NUAK family SNF1-like kinase 1 (Homo sapiens) (UniProt O60285).
T1 sequence (whole entry): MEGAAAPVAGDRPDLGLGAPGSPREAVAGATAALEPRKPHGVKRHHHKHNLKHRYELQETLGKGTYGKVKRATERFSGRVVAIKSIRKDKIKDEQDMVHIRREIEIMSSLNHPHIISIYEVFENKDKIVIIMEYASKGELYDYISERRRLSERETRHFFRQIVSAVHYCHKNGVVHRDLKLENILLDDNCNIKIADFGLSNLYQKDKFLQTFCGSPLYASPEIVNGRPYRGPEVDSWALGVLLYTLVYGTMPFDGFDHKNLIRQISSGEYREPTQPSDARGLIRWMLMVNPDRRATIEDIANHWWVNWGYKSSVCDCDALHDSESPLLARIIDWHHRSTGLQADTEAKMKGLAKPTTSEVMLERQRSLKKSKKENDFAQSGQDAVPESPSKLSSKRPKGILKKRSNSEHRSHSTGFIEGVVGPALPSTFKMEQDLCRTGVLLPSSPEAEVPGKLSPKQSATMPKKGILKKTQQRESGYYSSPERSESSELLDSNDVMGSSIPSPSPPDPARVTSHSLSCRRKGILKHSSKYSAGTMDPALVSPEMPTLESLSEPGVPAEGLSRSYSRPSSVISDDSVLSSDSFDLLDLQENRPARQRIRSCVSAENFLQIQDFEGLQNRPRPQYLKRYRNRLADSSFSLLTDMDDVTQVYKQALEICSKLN
As to conditions: at 0.1 µM.

Assay [3] concerns the target T1, NUAK family SNF1-like kinase 1 (Homo sapiens). As to conditions: at 1 µM.
In assay [4] the target is T2, Serine/threonine-protein kinase BRSK1 (Homo sapiens) (UniProt Q8TDC3).
T2 sequence (whole entry): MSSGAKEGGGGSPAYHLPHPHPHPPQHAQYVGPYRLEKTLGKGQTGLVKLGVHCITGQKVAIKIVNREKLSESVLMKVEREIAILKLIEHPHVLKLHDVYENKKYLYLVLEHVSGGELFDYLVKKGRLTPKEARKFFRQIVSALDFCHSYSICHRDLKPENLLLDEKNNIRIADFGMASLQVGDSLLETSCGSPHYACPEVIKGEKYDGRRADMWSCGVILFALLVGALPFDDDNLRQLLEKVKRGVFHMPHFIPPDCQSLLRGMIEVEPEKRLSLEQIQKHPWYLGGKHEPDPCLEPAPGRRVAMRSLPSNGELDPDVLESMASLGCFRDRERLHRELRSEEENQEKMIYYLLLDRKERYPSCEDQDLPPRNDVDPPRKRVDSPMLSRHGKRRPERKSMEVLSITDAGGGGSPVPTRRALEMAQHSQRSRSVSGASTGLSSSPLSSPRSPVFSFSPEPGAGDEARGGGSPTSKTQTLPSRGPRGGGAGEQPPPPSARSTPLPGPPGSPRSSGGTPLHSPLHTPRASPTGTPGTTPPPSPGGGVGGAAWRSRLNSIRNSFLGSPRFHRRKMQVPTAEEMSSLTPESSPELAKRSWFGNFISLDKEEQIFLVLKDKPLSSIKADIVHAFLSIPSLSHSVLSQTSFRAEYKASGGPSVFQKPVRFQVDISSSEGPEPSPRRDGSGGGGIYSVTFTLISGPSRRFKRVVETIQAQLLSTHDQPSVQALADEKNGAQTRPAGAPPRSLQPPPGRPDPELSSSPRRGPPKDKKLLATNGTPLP
As to conditions: at 0.1 µM.

The target of assay [5] is T2, Serine/threonine-protein kinase BRSK1 (Homo sapiens). As to conditions: at 1 µM.
Assay [6] has as its target T3, Serine/threonine-protein kinase BRSK2 (Homo sapiens) (UniProt Q8IWQ3).
T3 sequence (whole entry): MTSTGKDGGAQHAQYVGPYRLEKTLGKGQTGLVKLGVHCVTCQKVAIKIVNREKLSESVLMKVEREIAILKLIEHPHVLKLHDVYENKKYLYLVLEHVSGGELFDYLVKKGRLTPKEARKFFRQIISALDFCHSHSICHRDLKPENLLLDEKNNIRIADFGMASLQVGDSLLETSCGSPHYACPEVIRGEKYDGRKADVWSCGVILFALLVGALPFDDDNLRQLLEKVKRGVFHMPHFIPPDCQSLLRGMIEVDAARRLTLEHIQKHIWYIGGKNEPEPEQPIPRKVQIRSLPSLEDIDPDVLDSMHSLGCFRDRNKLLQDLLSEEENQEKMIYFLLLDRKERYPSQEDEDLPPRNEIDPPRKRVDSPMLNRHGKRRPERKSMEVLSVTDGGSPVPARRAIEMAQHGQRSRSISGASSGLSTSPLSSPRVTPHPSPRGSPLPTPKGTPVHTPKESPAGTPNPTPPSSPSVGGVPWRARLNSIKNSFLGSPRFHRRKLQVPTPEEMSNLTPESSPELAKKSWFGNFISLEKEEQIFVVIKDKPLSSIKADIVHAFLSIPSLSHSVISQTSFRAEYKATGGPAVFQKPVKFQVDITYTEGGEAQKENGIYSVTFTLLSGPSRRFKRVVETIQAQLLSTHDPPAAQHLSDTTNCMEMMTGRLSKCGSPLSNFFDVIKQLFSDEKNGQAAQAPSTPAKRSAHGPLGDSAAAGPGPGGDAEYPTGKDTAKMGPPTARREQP
As to conditions: at 0.1 µM.

The target of assay [7] is T3, Serine/threonine-protein kinase BRSK2 (Homo sapiens). As to conditions: at 1 µM.
Assay [8] addresses Calcium/calmodulin-dependent protein kinase type 1D (Homo sapiens) (UniProt Q8IU85). As to conditions: at 0.1 µM.
Assay [9] shares this target. As to conditions: at 1 µM.
Assay [10] has as its target Calcium/calmodulin-dependent protein kinase type II subunit alpha (Homo sapiens) (UniProt Q9UQM7). As to conditions: at 0.1 µM.
Assay [11] shares this target. As to conditions: at 1 µM.
Assay [12] concerns the target Calcium/calmodulin-dependent protein kinase type II subunit delta (Homo sapiens) (UniProt Q13557). As to conditions: at 0.1 µM.
Assay [13] has the same target. As to conditions: at 1 µM.
Assay [14] deals with T4, Calcium/calmodulin-dependent protein kinase type IV (Homo sapiens) (UniProt Q16566).
T4 sequence (whole entry): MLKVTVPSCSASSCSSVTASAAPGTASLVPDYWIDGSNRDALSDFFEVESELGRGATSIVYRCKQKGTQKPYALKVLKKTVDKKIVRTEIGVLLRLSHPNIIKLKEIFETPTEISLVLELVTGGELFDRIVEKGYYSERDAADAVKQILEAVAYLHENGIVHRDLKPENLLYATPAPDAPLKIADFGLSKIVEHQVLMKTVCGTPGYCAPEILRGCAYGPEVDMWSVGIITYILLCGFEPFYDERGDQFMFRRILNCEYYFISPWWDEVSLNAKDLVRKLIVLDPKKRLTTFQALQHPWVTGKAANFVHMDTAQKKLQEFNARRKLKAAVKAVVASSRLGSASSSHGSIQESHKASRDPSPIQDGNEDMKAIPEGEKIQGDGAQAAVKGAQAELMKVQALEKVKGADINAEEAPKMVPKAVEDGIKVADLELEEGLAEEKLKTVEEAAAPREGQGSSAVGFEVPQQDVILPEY
As to conditions: at 0.1 µM.

Assay [15] deals with T4, Calcium/calmodulin-dependent protein kinase type IV (Homo sapiens). As to conditions: at 1 µM.
For assay [16], the target named is T5, Serine/threonine-protein kinase Chk1 (Homo sapiens) (UniProt O14757).
T5 sequence (whole entry): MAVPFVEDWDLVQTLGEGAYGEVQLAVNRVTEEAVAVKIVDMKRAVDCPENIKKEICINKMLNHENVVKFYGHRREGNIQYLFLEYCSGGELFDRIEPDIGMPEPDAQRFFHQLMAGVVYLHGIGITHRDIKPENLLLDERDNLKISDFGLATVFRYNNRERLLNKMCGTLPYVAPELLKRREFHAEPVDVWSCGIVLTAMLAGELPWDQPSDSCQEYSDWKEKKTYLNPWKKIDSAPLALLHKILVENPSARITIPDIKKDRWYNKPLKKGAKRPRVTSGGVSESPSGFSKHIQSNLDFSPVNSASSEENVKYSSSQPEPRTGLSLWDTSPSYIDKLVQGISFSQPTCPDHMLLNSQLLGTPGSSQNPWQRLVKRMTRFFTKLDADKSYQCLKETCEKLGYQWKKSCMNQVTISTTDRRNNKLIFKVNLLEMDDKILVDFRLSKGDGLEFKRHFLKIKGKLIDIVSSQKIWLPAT
As to conditions: at 0.1 µM.

Assay [17] addresses T5, Serine/threonine-protein kinase Chk1 (Homo sapiens). As to conditions: at 1 µM.
In assay [18] the target is Serine/threonine-protein kinase Chk2 (Homo sapiens) (UniProt O96017). As to conditions: at 0.1 µM.
The target is the same in assay [19]. As to conditions: at 1 µM.
Assay [20] concerns the target Death-associated protein kinase 1 (Homo sapiens) (UniProt P53355). As to conditions: at 0.1 µM.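 Also: reported figure is the mean inhibition of DAPK1.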

Sequence of Death-associated protein kinase 1 (Homo sapiens) (P53355 whole entry, looked up): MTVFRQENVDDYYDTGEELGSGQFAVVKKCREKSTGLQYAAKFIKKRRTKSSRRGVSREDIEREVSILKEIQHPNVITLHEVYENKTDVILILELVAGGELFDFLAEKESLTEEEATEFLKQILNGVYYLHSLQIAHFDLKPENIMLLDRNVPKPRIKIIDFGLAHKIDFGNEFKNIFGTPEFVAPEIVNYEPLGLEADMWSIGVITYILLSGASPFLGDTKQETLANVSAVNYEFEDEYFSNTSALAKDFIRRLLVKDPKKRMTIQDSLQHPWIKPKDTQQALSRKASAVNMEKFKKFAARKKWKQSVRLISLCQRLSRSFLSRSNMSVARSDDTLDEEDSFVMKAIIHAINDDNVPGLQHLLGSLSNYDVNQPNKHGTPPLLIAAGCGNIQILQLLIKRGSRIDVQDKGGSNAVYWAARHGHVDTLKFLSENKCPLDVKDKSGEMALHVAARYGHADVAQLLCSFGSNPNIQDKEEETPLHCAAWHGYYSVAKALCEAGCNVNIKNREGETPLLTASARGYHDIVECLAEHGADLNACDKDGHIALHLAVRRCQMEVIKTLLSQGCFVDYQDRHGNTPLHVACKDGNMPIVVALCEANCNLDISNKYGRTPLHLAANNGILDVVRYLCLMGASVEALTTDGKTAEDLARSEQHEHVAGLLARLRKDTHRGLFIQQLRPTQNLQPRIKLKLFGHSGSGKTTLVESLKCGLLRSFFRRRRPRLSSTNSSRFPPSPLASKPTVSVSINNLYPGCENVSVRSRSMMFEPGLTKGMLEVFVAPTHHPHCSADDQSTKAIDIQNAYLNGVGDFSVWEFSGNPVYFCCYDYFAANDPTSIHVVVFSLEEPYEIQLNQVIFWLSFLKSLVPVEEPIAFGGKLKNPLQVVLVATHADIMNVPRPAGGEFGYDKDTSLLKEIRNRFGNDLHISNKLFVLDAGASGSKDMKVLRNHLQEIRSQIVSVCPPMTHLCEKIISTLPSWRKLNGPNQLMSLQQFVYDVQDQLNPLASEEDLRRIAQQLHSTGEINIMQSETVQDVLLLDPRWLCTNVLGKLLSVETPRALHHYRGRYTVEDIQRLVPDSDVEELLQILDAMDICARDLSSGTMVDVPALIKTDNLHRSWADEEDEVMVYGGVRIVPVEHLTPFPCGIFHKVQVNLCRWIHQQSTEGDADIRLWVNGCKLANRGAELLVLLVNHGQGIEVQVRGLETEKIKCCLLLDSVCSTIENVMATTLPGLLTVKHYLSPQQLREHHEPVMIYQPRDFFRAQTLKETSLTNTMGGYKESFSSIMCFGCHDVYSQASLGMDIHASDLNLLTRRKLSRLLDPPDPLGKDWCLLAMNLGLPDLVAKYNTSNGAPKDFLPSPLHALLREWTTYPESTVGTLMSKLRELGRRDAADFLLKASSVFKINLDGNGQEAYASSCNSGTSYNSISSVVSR
Sequence of Calcium/calmodulin-dependent protein kinase type 1D (Homo sapiens) (Q8IU85 whole entry, looked up): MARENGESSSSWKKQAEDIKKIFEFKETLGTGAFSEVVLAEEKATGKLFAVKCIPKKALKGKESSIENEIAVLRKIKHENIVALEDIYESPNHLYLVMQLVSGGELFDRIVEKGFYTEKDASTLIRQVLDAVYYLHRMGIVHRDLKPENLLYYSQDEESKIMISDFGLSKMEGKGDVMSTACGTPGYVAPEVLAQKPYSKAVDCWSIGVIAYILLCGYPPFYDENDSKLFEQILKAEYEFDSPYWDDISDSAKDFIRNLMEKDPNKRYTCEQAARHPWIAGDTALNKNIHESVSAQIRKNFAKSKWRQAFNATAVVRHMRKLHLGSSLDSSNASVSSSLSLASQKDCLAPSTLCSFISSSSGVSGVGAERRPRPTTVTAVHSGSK
Sequence of Calcium/calmodulin-dependent protein kinase type II subunit alpha (Homo sapiens) (Q9UQM7 whole entry): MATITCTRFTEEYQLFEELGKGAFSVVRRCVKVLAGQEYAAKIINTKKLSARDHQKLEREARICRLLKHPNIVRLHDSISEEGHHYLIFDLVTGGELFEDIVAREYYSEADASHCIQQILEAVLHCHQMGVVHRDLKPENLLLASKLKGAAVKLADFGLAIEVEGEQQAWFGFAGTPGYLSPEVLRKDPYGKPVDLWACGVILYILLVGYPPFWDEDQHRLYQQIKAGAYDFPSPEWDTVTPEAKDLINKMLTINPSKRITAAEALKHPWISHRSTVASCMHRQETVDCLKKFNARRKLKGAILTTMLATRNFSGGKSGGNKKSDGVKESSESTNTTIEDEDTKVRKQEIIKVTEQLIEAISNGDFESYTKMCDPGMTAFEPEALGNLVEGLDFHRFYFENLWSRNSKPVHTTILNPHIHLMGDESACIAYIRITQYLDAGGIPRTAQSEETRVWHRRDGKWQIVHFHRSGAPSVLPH
Sequence of Serine/threonine-protein kinase Chk2 (Homo sapiens) (O96017 whole entry): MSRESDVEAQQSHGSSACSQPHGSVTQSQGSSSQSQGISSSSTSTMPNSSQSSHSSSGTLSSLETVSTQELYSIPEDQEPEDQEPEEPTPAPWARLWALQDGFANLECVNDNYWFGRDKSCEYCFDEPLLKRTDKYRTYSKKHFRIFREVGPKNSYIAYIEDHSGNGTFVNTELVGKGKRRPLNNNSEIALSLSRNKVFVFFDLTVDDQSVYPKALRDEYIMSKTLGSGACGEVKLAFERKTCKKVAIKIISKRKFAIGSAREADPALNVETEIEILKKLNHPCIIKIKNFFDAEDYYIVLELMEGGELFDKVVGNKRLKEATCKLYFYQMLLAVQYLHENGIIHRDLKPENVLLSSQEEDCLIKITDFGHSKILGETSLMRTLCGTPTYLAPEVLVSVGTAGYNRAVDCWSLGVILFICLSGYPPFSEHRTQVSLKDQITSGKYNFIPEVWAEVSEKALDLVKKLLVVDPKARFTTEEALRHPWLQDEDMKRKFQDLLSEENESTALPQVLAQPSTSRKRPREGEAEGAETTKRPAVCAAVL
Sequence of 5'-AMP-activated protein kinase catalytic subunit alpha-2 (Homo sapiens) (P54646 whole entry, looked up): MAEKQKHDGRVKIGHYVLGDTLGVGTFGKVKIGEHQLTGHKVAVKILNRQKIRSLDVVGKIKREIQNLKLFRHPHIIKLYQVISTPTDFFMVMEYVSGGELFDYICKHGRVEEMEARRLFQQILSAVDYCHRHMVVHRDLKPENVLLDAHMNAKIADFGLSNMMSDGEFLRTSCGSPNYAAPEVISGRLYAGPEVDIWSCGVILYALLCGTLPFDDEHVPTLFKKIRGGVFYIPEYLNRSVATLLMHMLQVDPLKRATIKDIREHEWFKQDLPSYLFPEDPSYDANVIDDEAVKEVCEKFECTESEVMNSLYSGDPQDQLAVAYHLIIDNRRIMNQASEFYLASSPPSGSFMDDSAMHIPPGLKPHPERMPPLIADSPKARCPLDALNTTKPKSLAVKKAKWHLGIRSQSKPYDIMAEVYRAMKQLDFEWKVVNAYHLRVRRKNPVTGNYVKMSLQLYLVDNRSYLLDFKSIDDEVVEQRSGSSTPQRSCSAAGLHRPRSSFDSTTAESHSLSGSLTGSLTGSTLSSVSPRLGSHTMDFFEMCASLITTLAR
Sequence of Calcium/calmodulin-dependent protein kinase type II subunit delta (Homo sapiens) (Q13557 whole entry): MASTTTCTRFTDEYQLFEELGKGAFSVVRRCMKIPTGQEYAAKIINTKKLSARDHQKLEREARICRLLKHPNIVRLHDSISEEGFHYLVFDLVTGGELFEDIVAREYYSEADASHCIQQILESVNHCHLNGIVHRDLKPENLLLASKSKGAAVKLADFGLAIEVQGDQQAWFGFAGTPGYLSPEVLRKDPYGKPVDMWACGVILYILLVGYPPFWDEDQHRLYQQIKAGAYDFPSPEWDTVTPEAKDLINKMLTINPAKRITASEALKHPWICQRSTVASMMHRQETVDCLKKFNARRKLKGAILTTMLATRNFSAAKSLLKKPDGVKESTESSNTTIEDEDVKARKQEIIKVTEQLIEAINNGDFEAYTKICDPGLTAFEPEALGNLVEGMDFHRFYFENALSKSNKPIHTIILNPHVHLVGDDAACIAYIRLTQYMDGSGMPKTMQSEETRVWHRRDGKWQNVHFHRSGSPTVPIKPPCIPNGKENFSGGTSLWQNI

The term inhibition denotes the drop in the measured response relative to a control, in per cent. For the compound `COc1cc2ncn(-c3cc(OCc4cccs4)c(C(N)=O)s3)c2cc1OC`, the inhibition was 5.5% in assay [1]; 20.1% in [2]; 63.2% in assay [3]; 9% in assay [4]; 50% in [5]; 16.6% in [6]. Also, the inhibition was found to be 60.6% in assay [7]; 0.15% in assay [8]; 0.12% in assay [9]; 2.87% in assay [10]; 1.67% in assay [11]; 0.52% in assay [12]. Moreover, the inhibition is 2.97% in assay [13]; -3.4% in [14]; -4.06% in assay [15]; 1.35% in [16]; 3.75% in assay [17]; 2.01% in [18]. For the same compound, the inhibition turned out to be 5.81% in assay [19] and 0.06% in assay [20].
With `COc1cccc(-n2cnc3c(N/N=C/c4ccncc4)ncnc32)c1`, the inhibition in [1] was 1.47%; in [2], 2.39%; in [3] it was 22.3%; in assay [4], -0.01%; in [5], 4.34%; in assay [6], -0.23%. For the same compound, the inhibition in assay [7] was 6.3%; in [8] it was 0.54%; in [9], -0.39%; in assay [10], 0.58%; in assay [11], 1.18%; in assay [12], -1.07%. Also, the inhibition is -1.61% in [13]; -2.88% in [14]; -5.3% in assay [15]; 0.34% in [16]; 0.31% in assay [17]; -0.94% in [18]. The results for the inhibition in assay [19] and in assay [20] were -0.32% and -0.67%, respectively.
Regarding `Cc1ccc(C(=O)NC2CCC2)cc1-c1ccc(C(=O)NCC2CC2)cc1`, the inhibition in assay [1] was determined as 0.57%; in assay [2], 0.27%; in assay [3] it was 5.25%; in [4] it was 1.77%; in assay [5] it was 3.1%; in assay [6], 1.53%. Besides, the inhibition in [7] is 4.25%; in assay [8] it was 0.09%; in assay [9], 2.93%; in [10], 3.06%; in [11], 2.38%; in assay [12] it was 1.89%. Moreover, the inhibition in assay [13] was 1.44%; in assay [14], 0.4%; in assay [15], 0.59%; in [16] it was 2.53%; in [17], 2.39%; in assay [18], 1.83%. Moreover, the inhibition in assay [19] came to 3.06%; in assay [20], 2.9%.
In the case of `O=C(Nc1n[nH]c2cc(-c3cc(F)ccc3F)ccc12)C1CC1`, the inhibition in assay [1] was 9.82%; in assay [2], -2.28%; in assay [3], -2.43%; in [4] it was 2.17%; in assay [5], 15.3%; in assay [6], 3.03%. Moreover, the inhibition in assay [7] is 14.1%; in assay [8] it was -0.34%; in [9] it was 1.27%; in assay [10], 1.96%; in assay [11], 2.68%; in assay [12] it was 3.1%. Further, the inhibition in [13] is 25.3%; in assay [14], 1.86%; in assay [15], 1.99%; in assay [16], -0.4%; in assay [17], 1.41%; in assay [18] it was 2.67%. The figures for the inhibition in [19] and in [20] were 3.25% and -0.82%, respectively.
In the case of `CCc1nccc2c1nc(-c1nonc1N)n2CC`, the inhibition in assay [1] was 2%; in assay [2], 2.71%; in assay [3] it was 4.47%; in assay [4], 0.98%; in assay [5], 4.27%; in assay [6], 2.16%. For the same compound, the inhibition was found to be 4.53% in [7]; 1.07% in [8]; 1.8% in [9]; 0.2% in assay [10]; 2.34% in assay [11]; 2% in assay [12]. The inhibition is 3.76% in assay [13]; 2.07% in assay [14]; 1.55% in assay [15]; 1.61% in [16]; -3.41% in assay [17]; -1.09% in assay [18]. The inhibition in assay [19] was -0.94%; in assay [20], 0.87%.
As for `COc1cc(Nc2ncc3c(C)nc(-c4cccc(C(F)(F)F)c4)n3n2)cc(OC)c1OC`, the inhibition in assay [1] was 25%; in assay [2] it was 35.4%; in [3], 65.3%; in assay [4] it was 4.57%; in assay [5], 7.57%; in assay [6], 5.62%. The inhibition in [7] is 9.19%; in assay [8], -1.94%; in assay [9], -0.82%; in assay [10] it was 2.25%; in assay [11] it was 2%; in assay [12], 3.19%. Also, the inhibition in assay [13] is 5.08%; in assay [14], -2%; in [15] it was -3.22%; in assay [16], 1.23%; in [17] it was 5.15%; in assay [18] it was 6.47%. The inhibition in assay [19] is 9.62%; in assay [20], -0.52%.
